Measured values from PubChem BioAssay (NCI).
About 83,000 compounds went through this panel and 20% of them were active in at least one assay; those are over-represented in the sample as a whole.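 Cells were grown in 96-well plates and exposed to the test compound at a single concentration for 48 hours; results are reported as percent growth, with values below 10 considered active.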 A number with no mark means an inactive call. Calls of active or inactive are those of the source.

Key:
Experiment in all cases: NCI-60 one-dose screen, 48 h (100 = growth as untreated, 0 = no growth, -100 = all killed)
Conditions in all cases: 10 µM unless noted
[1] = tested on: NCI-H23 lung
[2] = tested on: NCI-H226 lung
[3] = tested on: NCI-H322M lung
[4] = tested on: HOP-62 NSCLC
[5] = tested on: NCI-H460 lung
[6] = tested on: HOP-92 NSCLC
[7] = tested on: NCI-H522 lung
[8] = tested on: A549/ATCC NSCLC
[9] = tested on: 786-0 renal
[10] = tested on: COLO 205 colon
[11] = tested on: DU-145 prostate
[12] = tested on: K-562 leukemia
[13] = tested on: MALME-3M melanoma
[14] = tested on: MDA-MB-231 breast
[15] = tested on: RXF 393 renal
[16] = tested on: SF-268 CNS
[17] = tested on: SF-295 CNS
[18] = tested on: SF-539 CNS
[19] = tested on: UACC-257 melanoma
[20] = tested on: M14 melanoma

Row | SMILES | growth [1] | growth [2] | growth [3] | growth [4] | growth [5] | growth [6] | growth [7] | growth [8] | growth [9] | growth [10] | growth [11] | growth [12] | growth [13] | growth [14] | growth [15] | growth [16] | growth [17] | growth [18] | growth [19] | growth [20]
1 | C(=C(\C1=NCCN1)n1ccc2ccccc21)/c1ccccc1 | 97% | 93.5% | 97.7% | 96.3% | 101% | 78.7% | 89.7% | 99.9% | 98.3% | 107% | 103% | 96.7% | 93.4% | 96.8% | 89.9% | 91.8% | 99.3% | 99.5% | 93.3% | 91.4%
2 | OC1CSSC1Cn1cnc2c(Nc3ccc(OCc4cccc(F)c4)c(Cl)c3)ncnc21 (stereo not given) | -69.4% (active) | 4.07% (active) | -27.8% (active) | -27.2% (active) | -6.17% (active) | 139% | -31.6% (active) | 3.03% (active) | 69.5% | -58.3% (active) | -36.8% (active) | -56.7% (active) | -5.08% (active) | -59.2% (active) | 42.3% | -41.5% (active) | 4.71% (active) | -3.08% (active) | 26.6% | -81.1% (active)
3 | O=C(Nc1cc(Cl)cc(Cl)c1)Oc1c(Cl)c(Cl)c(Cl)c(Cl)c1Cl | 57% | 72.5% | 99.2% | 94.4% | 72.6% | -18.7% (active) | 38.9% | 71.2% | 81.1% | 80.7% | 83.7% | 41.4% | 80.6% | 77.8% | 79.7% | 77.3% | 59.8% | 76.8% | 83.7% | 87.3%
4 | ClCCn1cnc2c(SCc3ccccc3)ncnc21 | 72.4% | 65.4% | 75.3% | 66.6% | 12.2% | 63.7% | 65.8% | 40% | 64.8% | 52.4% | 63.3% | 40.8% | 57.6% | 75.6% | 87.8% | 67.1% | 37.6% | 37.3% | 62.4% | 71.7%
5 | C=C(C)[C@@H]1CC[C@]2(COC3CCCCO3)CC[C@]3(C)[C@H](CC[C@@H]4[C@@]5(C)C=C(C=O)C(=O)C(C)(C)[C@@H]5CC[C@]43C)[C@@H]12 (stereo not given in full) | -58.9% (active) | 1.68% (active) | 8.97% (active) | -68% (active) | -47.2% (active) | -91.6% (active) | -75% (active) | -63.5% (active) | -86.2% (active) | -32% (active) | -94.3% (active) | -24.9% (active) | -75.4% (active) | -37.7% (active) | -85.7% (active) | -67.1% (active) | -95.5% (active) | -74.3% (active) | -28.5% (active) | -62.9% (active)
6 | Cc1cc(C)c2c(c1)N(C)c1ncnc(-n3c(C)nc4cc(C)ccc43)c1CC2C (stereo not given) | 61.7% | 61.6% | 73.4% | 43.7% | 22.6% | 11.2% | 19.4% | 26.3% | 30.1% | 54.1% | 55.3% | 12.4% | 45.4% | 61.2% | -10.4% (active) | 45.9% | 9.14% (active) | 25.2% | 25.8% | 25.3%
7 | CCOC(=O)C1=C(CC(O)c2ccc(OC)cc2OC)NC(=O)NC1c1ccccc1 (stereo not given) | 103% | 100% | 104% | 97.8% | 113% | 82.5% | 98.5% | 107% | 102% | 126% | 110% | 56.1% | 93.8% | 99.4% | 120% | 109% | 109% | 95.1% | 102% | 109%
8 | CCCCCCCCn1ccc2cc(NC(=O)CN=[N+]=[N-])ccc21 | 102% | 95.4% | 102% | 114% | 107% | 111% | 88.3% | 100% | 94.1% | 118% | 108% | 93.5% | 109% | 101% | 104% | 97.9% | 100% | 106% | 103% | 109%
